Experimental data: ChEMBL document CHEMBL1961873, “Compounds: GSK PKIS; Assays: Nanosyn kinase panel” (2012)

Assays:
[1] = test system: Epidermal growth factor receptor (Homo sapiens), P00533 [T790M]; details: at 1 µM
[2] = test system: Epidermal growth factor receptor (Homo sapiens), P00533 [L858R,T790M]; details: at 0.1 µM
[3] = test system: Epidermal growth factor receptor (Homo sapiens), P00533 [L858R,T790M]; details: at 1 µM
[4] = biological target: Ephrin type-A receptor 2 (Homo sapiens) (UniProt P29317); details: at 0.1 µM
[5] = biological target: Ephrin type-A receptor 2 (Homo sapiens) (UniProt P29317); details: at 1 µM
[6] = biological target: T1, Ephrin type-A receptor 3 (Homo sapiens) (UniProt P29320); details: at 0.1 µM
T1 sequence (whole entry): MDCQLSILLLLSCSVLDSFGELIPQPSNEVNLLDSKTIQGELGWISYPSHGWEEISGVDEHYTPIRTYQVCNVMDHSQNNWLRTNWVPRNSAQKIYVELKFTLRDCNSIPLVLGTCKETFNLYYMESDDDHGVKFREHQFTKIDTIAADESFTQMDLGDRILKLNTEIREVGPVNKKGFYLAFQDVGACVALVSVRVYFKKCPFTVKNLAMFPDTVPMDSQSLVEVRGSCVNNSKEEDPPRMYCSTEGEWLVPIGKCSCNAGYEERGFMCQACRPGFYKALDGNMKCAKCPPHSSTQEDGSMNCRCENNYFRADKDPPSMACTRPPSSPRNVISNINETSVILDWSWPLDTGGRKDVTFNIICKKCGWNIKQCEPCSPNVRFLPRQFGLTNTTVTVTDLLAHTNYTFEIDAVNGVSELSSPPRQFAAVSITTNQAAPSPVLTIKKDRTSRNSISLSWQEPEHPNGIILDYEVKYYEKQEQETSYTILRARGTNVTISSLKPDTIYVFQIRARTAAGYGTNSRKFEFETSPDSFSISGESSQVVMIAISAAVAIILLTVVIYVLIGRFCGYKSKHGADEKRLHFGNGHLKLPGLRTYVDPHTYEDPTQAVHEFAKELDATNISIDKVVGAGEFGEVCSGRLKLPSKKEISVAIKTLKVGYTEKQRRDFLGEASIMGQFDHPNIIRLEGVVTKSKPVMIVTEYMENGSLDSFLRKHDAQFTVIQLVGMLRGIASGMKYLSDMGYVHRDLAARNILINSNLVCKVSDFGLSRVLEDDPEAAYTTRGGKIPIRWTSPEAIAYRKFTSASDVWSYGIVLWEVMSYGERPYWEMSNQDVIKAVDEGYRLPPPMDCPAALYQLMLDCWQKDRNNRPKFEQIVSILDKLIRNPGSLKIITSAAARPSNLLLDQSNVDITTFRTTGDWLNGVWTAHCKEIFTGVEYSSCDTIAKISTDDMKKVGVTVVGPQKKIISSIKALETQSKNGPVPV

[7] = biological target: T1, Ephrin type-A receptor 3 (Homo sapiens); details: at 1 µM
[8] = biological target: Ephrin type-A receptor 4 (Homo sapiens) (UniProt P54764); details: at 0.1 µM
[9] = biological target: Ephrin type-A receptor 4 (Homo sapiens) (UniProt P54764); details: at 1 µM
[10] = biological target: T2, Ephrin type-B receptor 2 (Homo sapiens) (UniProt P29323); details: at 0.1 µM;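 further: reported as mean inhibition of EPHB2, from the GSK PKIS dataset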
T2 sequence (whole entry): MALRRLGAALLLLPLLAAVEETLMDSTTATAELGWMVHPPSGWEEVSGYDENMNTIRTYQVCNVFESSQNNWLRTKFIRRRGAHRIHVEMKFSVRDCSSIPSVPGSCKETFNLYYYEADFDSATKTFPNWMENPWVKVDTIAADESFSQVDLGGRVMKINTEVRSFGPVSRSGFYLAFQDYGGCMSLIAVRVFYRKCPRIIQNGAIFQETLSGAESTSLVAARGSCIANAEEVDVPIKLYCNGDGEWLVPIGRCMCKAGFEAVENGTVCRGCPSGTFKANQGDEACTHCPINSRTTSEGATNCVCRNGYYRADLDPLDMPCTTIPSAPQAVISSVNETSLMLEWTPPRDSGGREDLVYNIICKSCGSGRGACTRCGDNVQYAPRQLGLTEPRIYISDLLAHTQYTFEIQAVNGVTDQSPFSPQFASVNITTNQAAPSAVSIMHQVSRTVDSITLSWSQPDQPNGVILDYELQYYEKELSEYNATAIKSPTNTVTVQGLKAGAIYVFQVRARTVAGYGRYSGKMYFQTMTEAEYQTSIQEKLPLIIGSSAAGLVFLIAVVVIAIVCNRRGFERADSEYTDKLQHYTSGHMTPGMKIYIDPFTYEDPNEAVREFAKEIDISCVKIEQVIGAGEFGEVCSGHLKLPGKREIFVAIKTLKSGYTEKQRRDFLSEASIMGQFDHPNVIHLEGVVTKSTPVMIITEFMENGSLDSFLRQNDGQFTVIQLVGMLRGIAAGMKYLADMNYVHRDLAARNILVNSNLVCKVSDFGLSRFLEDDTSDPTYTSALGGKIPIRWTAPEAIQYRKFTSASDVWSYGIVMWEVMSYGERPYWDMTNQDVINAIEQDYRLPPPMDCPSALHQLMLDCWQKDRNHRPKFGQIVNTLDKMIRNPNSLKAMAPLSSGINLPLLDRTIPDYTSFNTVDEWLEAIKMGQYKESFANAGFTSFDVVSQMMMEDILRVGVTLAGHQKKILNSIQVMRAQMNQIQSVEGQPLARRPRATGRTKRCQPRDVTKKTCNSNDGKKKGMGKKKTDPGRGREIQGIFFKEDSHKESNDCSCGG

Epidermal growth factor receptor (Homo sapiens), P00533 [L858R,T790M], sequence (P00533 whole entry T790M/L858R, looked up): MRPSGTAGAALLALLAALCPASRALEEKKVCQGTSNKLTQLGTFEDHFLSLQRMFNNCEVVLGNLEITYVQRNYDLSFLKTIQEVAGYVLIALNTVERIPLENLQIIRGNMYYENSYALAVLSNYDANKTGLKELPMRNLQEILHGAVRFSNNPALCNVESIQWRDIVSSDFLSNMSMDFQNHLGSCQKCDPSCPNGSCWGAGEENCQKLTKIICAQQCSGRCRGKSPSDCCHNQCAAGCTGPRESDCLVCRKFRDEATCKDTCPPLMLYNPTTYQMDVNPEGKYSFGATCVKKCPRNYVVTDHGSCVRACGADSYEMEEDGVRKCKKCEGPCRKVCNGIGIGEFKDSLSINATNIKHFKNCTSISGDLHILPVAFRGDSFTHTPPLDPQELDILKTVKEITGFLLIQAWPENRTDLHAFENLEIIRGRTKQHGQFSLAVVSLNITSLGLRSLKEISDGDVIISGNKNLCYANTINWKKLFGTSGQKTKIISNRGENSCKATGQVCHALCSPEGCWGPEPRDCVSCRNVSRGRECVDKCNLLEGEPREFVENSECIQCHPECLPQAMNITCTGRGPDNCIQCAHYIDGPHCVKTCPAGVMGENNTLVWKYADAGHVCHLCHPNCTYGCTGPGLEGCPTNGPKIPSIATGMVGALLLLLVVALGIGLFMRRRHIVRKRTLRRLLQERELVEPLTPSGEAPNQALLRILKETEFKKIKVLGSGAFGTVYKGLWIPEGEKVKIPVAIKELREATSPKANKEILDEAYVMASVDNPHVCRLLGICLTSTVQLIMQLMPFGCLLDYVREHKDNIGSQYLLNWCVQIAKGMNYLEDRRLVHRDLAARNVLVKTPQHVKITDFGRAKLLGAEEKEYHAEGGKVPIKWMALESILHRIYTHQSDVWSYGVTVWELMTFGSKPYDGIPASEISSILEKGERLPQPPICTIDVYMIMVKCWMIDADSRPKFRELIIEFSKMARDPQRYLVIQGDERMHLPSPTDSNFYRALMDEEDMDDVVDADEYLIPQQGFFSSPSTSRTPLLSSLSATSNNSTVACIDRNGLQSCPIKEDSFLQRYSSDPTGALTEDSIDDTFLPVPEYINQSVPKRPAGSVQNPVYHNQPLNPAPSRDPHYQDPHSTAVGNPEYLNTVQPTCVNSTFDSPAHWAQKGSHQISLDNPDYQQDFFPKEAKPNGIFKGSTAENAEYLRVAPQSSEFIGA
Epidermal growth factor receptor (Homo sapiens), P00533 [T790M], sequence (P00533 whole entry T790M): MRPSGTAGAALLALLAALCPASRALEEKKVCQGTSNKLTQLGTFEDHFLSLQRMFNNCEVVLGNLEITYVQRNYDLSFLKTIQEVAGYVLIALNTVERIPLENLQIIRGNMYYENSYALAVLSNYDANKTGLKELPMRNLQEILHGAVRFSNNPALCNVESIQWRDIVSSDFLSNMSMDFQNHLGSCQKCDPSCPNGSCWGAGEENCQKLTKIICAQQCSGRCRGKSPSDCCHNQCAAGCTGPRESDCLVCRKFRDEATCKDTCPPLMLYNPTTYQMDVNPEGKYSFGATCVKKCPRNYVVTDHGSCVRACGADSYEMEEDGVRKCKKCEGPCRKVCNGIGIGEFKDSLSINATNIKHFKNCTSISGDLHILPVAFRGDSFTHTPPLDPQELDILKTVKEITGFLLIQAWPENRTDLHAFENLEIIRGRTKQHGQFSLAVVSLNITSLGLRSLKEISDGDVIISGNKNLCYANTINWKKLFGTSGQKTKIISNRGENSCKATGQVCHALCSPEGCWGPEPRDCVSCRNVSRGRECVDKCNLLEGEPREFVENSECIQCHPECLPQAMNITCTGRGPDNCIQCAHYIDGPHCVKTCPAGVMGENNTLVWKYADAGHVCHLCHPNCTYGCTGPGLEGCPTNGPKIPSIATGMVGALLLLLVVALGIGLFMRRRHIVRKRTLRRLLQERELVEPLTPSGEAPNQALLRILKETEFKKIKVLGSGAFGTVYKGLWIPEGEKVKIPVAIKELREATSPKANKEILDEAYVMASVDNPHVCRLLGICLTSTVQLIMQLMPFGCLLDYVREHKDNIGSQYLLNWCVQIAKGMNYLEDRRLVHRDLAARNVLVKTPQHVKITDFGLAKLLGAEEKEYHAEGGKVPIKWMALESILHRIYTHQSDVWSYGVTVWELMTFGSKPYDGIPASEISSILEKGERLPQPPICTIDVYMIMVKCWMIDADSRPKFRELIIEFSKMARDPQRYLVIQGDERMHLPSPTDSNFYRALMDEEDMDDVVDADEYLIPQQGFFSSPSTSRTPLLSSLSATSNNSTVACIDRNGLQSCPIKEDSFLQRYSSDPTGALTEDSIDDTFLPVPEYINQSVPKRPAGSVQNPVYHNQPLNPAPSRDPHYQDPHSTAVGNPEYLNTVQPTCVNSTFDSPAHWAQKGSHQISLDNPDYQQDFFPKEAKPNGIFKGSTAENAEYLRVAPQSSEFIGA
Ephrin type-A receptor 4 (Homo sapiens), sequence (P54764 whole entry): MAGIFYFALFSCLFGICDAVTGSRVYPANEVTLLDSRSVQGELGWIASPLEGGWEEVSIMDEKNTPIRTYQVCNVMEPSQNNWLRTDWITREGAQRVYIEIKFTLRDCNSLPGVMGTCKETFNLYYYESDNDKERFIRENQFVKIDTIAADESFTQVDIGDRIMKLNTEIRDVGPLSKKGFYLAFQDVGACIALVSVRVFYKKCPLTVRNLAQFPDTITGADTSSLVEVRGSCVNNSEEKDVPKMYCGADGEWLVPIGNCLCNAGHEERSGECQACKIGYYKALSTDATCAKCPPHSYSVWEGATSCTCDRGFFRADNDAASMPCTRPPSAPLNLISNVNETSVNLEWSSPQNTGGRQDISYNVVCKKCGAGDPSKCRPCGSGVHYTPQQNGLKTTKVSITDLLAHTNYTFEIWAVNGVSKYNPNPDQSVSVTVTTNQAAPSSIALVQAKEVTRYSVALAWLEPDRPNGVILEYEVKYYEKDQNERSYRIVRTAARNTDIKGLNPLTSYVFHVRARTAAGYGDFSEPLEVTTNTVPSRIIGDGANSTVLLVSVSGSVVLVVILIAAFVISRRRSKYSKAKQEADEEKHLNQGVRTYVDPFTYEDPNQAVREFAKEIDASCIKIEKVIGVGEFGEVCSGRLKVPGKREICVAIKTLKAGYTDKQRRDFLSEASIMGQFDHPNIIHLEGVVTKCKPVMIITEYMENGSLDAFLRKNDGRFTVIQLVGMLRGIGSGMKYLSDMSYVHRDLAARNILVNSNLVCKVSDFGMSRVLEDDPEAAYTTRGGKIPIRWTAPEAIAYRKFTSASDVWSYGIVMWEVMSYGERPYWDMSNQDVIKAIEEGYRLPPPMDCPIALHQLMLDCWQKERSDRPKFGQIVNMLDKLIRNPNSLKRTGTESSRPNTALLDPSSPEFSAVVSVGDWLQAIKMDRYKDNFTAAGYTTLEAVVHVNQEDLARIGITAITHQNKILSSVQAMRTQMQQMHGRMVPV
Ephrin type-A receptor 2 (Homo sapiens), sequence (P29317 whole entry): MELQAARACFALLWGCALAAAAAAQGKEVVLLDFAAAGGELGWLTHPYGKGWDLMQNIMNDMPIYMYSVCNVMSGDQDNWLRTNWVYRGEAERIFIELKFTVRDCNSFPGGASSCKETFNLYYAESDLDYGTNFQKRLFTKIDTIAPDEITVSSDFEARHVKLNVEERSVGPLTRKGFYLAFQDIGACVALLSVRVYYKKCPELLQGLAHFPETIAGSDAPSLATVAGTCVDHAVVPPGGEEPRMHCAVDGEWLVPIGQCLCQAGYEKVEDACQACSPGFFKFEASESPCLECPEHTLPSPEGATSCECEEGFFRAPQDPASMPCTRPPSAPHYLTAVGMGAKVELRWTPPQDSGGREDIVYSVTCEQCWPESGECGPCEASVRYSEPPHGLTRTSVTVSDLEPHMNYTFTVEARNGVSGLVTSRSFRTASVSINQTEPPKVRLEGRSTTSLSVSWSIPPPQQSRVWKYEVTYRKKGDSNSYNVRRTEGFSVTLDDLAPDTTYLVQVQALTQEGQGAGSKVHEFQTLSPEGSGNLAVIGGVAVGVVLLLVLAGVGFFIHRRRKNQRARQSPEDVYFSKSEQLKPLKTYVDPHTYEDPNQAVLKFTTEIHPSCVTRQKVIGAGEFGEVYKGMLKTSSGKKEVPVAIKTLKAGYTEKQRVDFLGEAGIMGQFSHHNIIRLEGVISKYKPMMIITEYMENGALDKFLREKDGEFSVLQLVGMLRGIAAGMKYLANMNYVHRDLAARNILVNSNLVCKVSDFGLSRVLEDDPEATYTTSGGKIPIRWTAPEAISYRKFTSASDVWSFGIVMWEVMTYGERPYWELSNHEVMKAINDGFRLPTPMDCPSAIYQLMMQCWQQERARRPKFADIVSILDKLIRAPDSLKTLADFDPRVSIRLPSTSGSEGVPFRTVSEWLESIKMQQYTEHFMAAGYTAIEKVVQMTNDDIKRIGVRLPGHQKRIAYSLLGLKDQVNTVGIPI

| SMILES | inhibition [1] [%] | inhibition [2] [%] | inhibition [3] [%] | inhibition [4] [%] | inhibition [5] [%] | inhibition [6] [%] | inhibition [7] [%] | inhibition [8] [%] | inhibition [9] [%] | inhibition [10] [%] |
| --- | --- | --- | --- | --- | --- | --- | --- | --- | --- | --- |
| COc1ccc2ncnc(Nc3ccc(OCc4ccccc4)cc3)c2c1 | 5.68 | 2.24 | 4.15 | 1.06 | 0.85 | 2.45 | 3.28 | 5.9 | 5.92 | 3.16 |
| NC(=O)c1cccc(Nc2nccc(Nc3cccc(F)c3)n2)c1 | 1.97 | -1.09 | 2.58 | -0.63 | 17.9 | 0.42 | 7.65 | 5.65 | 29.1 | 3.44 |
| CCn1c(-c2nonc2N)nc2ccc(F)cc21 | 6.26 | 3.36 | 6.82 | 0.18 | 0.43 | 4.17 | 4.99 | 11.3 | 15 | 7.78 |
| O=C(Nc1ccc(Oc2ccc3[nH]c(NC(=O)c4ccco4)nc3c2)cc1)Nc1cc(C(F)(F)F)ccc1F | -1.32 | 1.13 | 0.64 | 18.8 | 82.8 | 4.15 | 15.9 | 36.3 | 86.9 | 36.1 |
| CC(C)c1ccc(Nc2nccc(-c3cnn4ncccc34)n2)cc1 | 2.45 | -0.56 | 2.24 | -0.98 | 0.28 | 1.96 | 4.55 | 8.08 | 10.3 | 7.64 |
| NS(=O)(=O)c1cccc(-c2cc3ccncc3cc2OCc2ccccc2)c1 | 1.71 | 1.48 | 0.67 | 1.97 | 1.53 | 2.7 | 3.87 | 8.09 | 5.03 | 4.23 |
| CS(=O)(=O)CCNCc1nc(-c2ccc3ncnc(Nc4ccc(OCc5cccc(C(F)(F)F)c5)cc4)c3c2)cs1 | -0.12 | -2.33 | -3.57 | 1.44 | 0.05 | 2.99 | 3.51 | 0.66 | 7.07 | 0.86 |
| COc1cc(/C=N/Nc2ncnc3c2cnn3C(C)C)ccc1O | 0.47 | -0.23 | 2.31 | 1.56 | 21.1 | 3.55 | 7.89 | 7.43 | 32.9 | 5.57 |
| O=C1Nc2ccc(-c3cccnc3)cc2C1=Cc1cc(Br)c(O)c(Br)c1 | 0.57 | 2.96 | 5.14 | 2.12 | 0.76 | 4.82 | 3.94 | 3.36 | 5.16 | 7.83 |
| CS(=O)(=O)Nc1cccc(-c2ccc3c(NC(=O)C4CC4)n[nH]c3c2)c1 | -1.01 | 0.55 | -1.6 | 0.19 | 1.68 | 1.66 | -1.02 | 1.83 | -7.46 | -4.01 |
| Cc1cc(-c2ccccn2)cc(C)c1/C=C/c1cncc(-c2nn[nH]n2)c1 | 1.45 | -2.34 | 3.4 | 0.59 | 2.96 | 3.5 | 4.9 | 6.16 | 17.3 | 5.94 |
| CCCN1CCCC(c2ccc(Nc3nc(Nc4cc(F)ccc4C(N)=O)c4cc[nH]c4n3)c(OC)c2)C1 (stereo not given) | 79.3 | 55.5 | 85.6 | -1.17 | -1.1 | 3.86 | 4.27 | 8.97 | 4.53 | 8.14 |
| c1ccc(Nc2ncc(-c3ccccc3)o2)cc1 | 3.42 | -0.6 | 3.56 | 1.18 | 0.47 | 3.55 | 4.8 | 7.56 | 12.1 | 7.58 |
| OCc1ccc(-c2nc(-c3ccccn3)c(-c3ccc4c(c3)OCO4)[nH]2)cc1 | 0.84 | 3.54 | 0.26 | 2.78 | 2.31 | 6.06 | 6.97 | 9.84 | 7.48 | 12.2 |
| COC(=O)Nc1nc2cc(Oc3ccc(NC(=O)Nc4cccc(Br)c4)cc3)ccc2[nH]1 | 2.61 | -0.2 | -0.25 | 28.1 | 55.2 | 13 | 12.4 | 52.1 | 76.9 | 56.7 |
| CCS(=O)(=O)c1ccc(OC)c(Nc2nccc(N(C)c3ccc4c(C)n[nH]c4c3)n2)c1 | 18.8 | 2.67 | 4.47 | 3.32 | 10.1 | 4.4 | 12.2 | 11.8 | 45.3 | 16.4 |
| N#Cc1cccc(Nc2nccc(-c3cnn4ncccc34)n2)c1 | 6.4 | 0.25 | 9.41 | 2.26 | 15 | 8.11 | 19.2 | 13 | 43.8 | 15.1 |

| SMILES | inhibition [1] [%] | inhibition [2] [%] | inhibition [3] [%] | inhibition [4] [%] | inhibition [5] [%] | inhibition [6] [%] | inhibition [7] [%] | inhibition [8] [%] | inhibition [9] [%] | inhibition [10] [%] |
| --- | --- | --- | --- | --- | --- | --- | --- | --- | --- | --- |
| C[C@@H](Oc1cc(-n2cnc3ccc(OCC4CCN(C)CC4)cc32)sc1C(N)=O)c1ccccc1C(F)(F)F | 1.67 | 1.72 | 18.6 | -3.67 | -3.26 | -6.9 | -0.01 | -6.91 | -4.57 | -9.54 |
| CCS(=O)(=O)c1ccc(OC)c(Nc2ncc(-c3cccc(OC)c3)o2)c1 | -0.32 | -0.04 | 0.18 | 3.67 | 3.85 | 5.57 | 8.5 | 6.27 | 12 | 9.46 |
| Cc1ccc2c(-c3ccnc(Nc4cccc(C(F)(F)F)c4)n3)c(-c3ccccc3)nn2n1 | 57.7 | 35.2 | 87.6 | 0.69 | 4.04 | 5.98 | 15.1 | 8.59 | 33.9 | 17.6 |
| CN(C)CCCn1c(-c2nonc2N)nc2cnccc21 | 4.68 | -0.67 | 3.5 | 0.86 | 0.27 | 4.17 | 5.42 | 4.85 | 3.54 | 3.03 |
| Cc1ccc2c(-c3ccnc(Nc4ccc5c(c4)OCCO5)n3)c(-c3ccc(C(F)(F)F)cc3)nn2n1 | 1.14 | 2.01 | 2.06 | 2.03 | 0.72 | 1.81 | 0 | 1.21 | 3.57 | -7.93 |
| NS(=O)(=O)c1ccc(NC=C2C(=O)Nc3ccc4ncsc4c32)cc1 | 2.64 | 3.17 | 9.63 | 2.13 | 7.25 | 5.57 | 12.8 | 11.3 | 33.7 | 4.62 |
| Oc1cccc(-c2nc(-c3ccccc3)[nH]c2-c2ccncc2)c1 | 2.55 | 2.26 | 4.01 | 1.93 | 7.66 | 7.79 | 6.42 | 11.7 | 32.9 | 8.8 |
| N#Cc1c(NC(=O)c2ccccc2F)sc2c1CCCC2 | -1.31 | -0.25 | -0.34 | -2.61 | -2.44 | -3.2 | -1.65 | -3.04 | -0.99 | -7.95 |
| Nc1nccc(-c2c(-c3ccc(F)cc3)ncn2CCCN2CCOCC2)n1 | 3.66 | 3.71 | 0.56 | -0.08 | 0.96 | 0.74 | 3.02 | 7.96 | 9.12 | 4.96 |
| COc1cc2ncnc(Nc3ccc4c(cnn4Cc4ccccc4)c3)c2cc1OC | 36.2 | 1.03 | 3.09 | -2.8 | -2.26 | 1.64 | 2.12 | 4.83 | 6.82 | 4.85 |
| Nc1nccc(-c2c(-c3ccc(F)cc3)nn3cc(C(F)(F)F)ccc23)n1 | 2.37 | -0.45 | 1.18 | 0.62 | -0.02 | 0.75 | -0.28 | 2.89 | 5.34 | -9.27 |
| CN1CCN(C(=O)c2ccc(NC(=O)Nc3ccc(N(C)c4ccnc(Nc5ccc(CS(C)(=O)=O)cc5)n4)cc3)cc2)CC1 | 1.47 | -1.16 | 2.86 | 0.47 | 5.09 | 0.72 | 4.49 | 5.53 | 22.9 | 8.44 |
| C[C@@H](Oc1cc(-n2cnc3ccc(OC[C@@H](O)CO)cc32)sc1C(N)=O)c1ccccc1Cl | -1.48 | -1.15 | -0.33 | -4.23 | -4.51 | -2.37 | 1.69 | -2.22 | -0.2 | -0.2 |
| c1ccc(Cc2nc3ccc(Nc4ncnc5ccccc45)cc3[nH]2)cc1 | 2.67 | 1.06 | -0.39 | 1.21 | 0.81 | 4.49 | 4.41 | 9.01 | 11.7 | 8.45 |
| Cc1nc(-c2ccccc2)n2nc(NCCCN3CCOCC3)ncc12 | 2 | -0.39 | 3.29 | 0.3 | -0.95 | 3.7 | 4.01 | 5.25 | 8.81 | -0.43 |
| FC(F)(F)c1ccc(-c2nn3ncccc3c2-c2ccnc(Nc3ccc4c(c3)OCCO4)n2)cc1 | 7.94 | 0.49 | 10.3 | 4.63 | 3.45 | 0.34 | 2.49 | 1.05 | 21.2 | 3.69 |
